# Reference: the supplement of paper PMC4466140
# Columns and labels:
# Test in all cases: SPOT peptide array binding signal intensity (averaged, normalized) (arbitrary units (background-subtracted, floor 0; scale differs between SH3 domains)); higher = stronger binding of the SH3 domain to the peptide
# [1] = molecular target: ScBbc1
# How it was run: (§1)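 The binding signal is the normalized, background-subtracted spot intensity averaged over replicates; its arbitrary units differ between domains. It was obtained by incubating 10 μg/ml GST-fused SH3 domains from four yeast species overnight at 4°C in TBS-based blocking buffer on cellulose membranes with synthetic 15-mer peptides, cysteines replaced by serines, then detecting with anti-GST antibody, HRP anti-mouse secondary and luminol.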
# [2] = molecular target: ScBem1-D1
# How it was run: as §1
# [3] = molecular target: ScBzz1-D1
# How it was run: as §1
# [4] = molecular target: ScBzz1-D2
# How it was run: as §1
# [5] = molecular target: ScCyk3
# How it was run: as §1
# [6] = molecular target: ScFus1
# How it was run: as §1
# [7] = molecular target: ScHof1
# How it was run: as §1
# [8] = molecular target: ScHse1
# How it was run: as §1
# [9] = molecular target: ScLsb1
# How it was run: as §1
# [10] = molecular target: ScLsb2
# How it was run: as §1
# [11] = molecular target: ScLsb3
# How it was run: as §1
# [12] = molecular target: ScLsb4
# How it was run: as §1
# [13] = molecular target: ScMyo3
# How it was run: as §1
# [14] = molecular target: ScMyo5
# How it was run: as §1
# [15] = molecular target: ScNbp2
# How it was run: as §1
# [16] = molecular target: ScPex13
# How it was run: as §1
# [17] = molecular target: ScRvs167
# How it was run: as §1
# [18] = molecular target: ScSho1
# How it was run: as §1
# [19] = molecular target: ScSla1-D1-D2
# How it was run: as §1
# [20] = molecular target: ScSla1-D3
# How it was run: as §1
# [21] = molecular target: SpAbp1-D1
# How it was run: as §1
# [22] = molecular target: SpBbc1
# How it was run: as §1
# [23] = molecular target: SpBzz1-D1
# How it was run: as §1
# [24] = molecular target: SpBzz1-D2
# How it was run: as §1
# [25] = molecular target: SpCyk3
# How it was run: as §1
# [26] = molecular target: SpHof1
# How it was run: as §1
# [27] = molecular target: SpHof1-2
# How it was run: as §1
# [28] = molecular target: SpHof1-3
# How it was run: as §1
# [29] = molecular target: SpHse1
# How it was run: as §1
# [30] = molecular target: SpLsb1
# How it was run: as §1
# [31] = molecular target: SpLsb4
# How it was run: as §1
# [32] = molecular target: SpMyo1
# How it was run: as §1
# [33] = molecular target: SpNbp2
# How it was run: as §1
# [34] = molecular target: SpPex13
# How it was run: as §1
# [35] = molecular target: SpRvs167
# How it was run: as §1
# [36] = molecular target: SpSla1-D1-D2
# How it was run: as §1
# [37] = molecular target: SpSla1-D3
# How it was run: as §1
binder,measurement,setting,value
PLRRTVMSLPGNHDI,SPOT peptide array binding signal intensity,[1],13
same,SPOT peptide array binding signal intensity,[2],1.5
same,SPOT peptide array binding signal intensity,[3],4.75
same,SPOT peptide array binding signal intensity,[4],5.75
same,SPOT peptide array binding signal intensity,[5],15
same,SPOT peptide array binding signal intensity,[6],407
same,SPOT peptide array binding signal intensity,[7],≤ 0
same,SPOT peptide array binding signal intensity,[8],288
same,SPOT peptide array binding signal intensity,[9],14.5
same,SPOT peptide array binding signal intensity,[10],≤ 0
same,SPOT peptide array binding signal intensity,[11],52
same,SPOT peptide array binding signal intensity,[12],60
same,SPOT peptide array binding signal intensity,[13],≤ 0
same,SPOT peptide array binding signal intensity,[14],≤ 0
same,SPOT peptide array binding signal intensity,[15],584
same,SPOT peptide array binding signal intensity,[16],177
same,SPOT peptide array binding signal intensity,[17],51.9
same,SPOT peptide array binding signal intensity,[18],909
same,SPOT peptide array binding signal intensity,[19],305
same,SPOT peptide array binding signal intensity,[20],404
same,SPOT peptide array binding signal intensity,[21],671
same,SPOT peptide array binding signal intensity,[22],1.5
same,SPOT peptide array binding signal intensity,[23],243
same,SPOT peptide array binding signal intensity,[24],7.25
same,SPOT peptide array binding signal intensity,[25],0.5
same,SPOT peptide array binding signal intensity,[26],10
same,SPOT peptide array binding signal intensity,[27],24.2
same,SPOT peptide array binding signal intensity,[28],261
same,SPOT peptide array binding signal intensity,[29],788
same,SPOT peptide array binding signal intensity,[30],2.25
same,SPOT peptide array binding signal intensity,[31],258
same,SPOT peptide array binding signal intensity,[32],2.5
same,SPOT peptide array binding signal intensity,[33],392
same,SPOT peptide array binding signal intensity,[34],40
same,SPOT peptide array binding signal intensity,[35],48.8
same,SPOT peptide array binding signal intensity,[36],1.5
same,SPOT peptide array binding signal intensity,[37],126
